# Laboratory results as given in PubChem BioAssay.
# Experiments:
# [1] = inhibitors of PAF-induced NFkB signaling in CF airway cells, dose response, cell-based, uHTS hits, panel, cytotoxicity readout (AID 624344); details: CF bronchial epithelial cells, PAF-induced NFkB reporter inhibition, with PAF, run 1; at 79 µM (top of the series) unless noted
# [2] = as above; details: CF bronchial epithelial cells, PAF-induced NFkB reporter inhibition, with PAF, run 2; at 79 µM (top of the series) unless noted
SMILES,inhibition [1],inhibition [2]
Oc1ccc(Nc2ncnc3scc(-c4ccccc4)c23)cc1,56%,41%
O=C1NC(c2cccc3ccccc23)Nc2ccc(Cl)cc21 (configuration not stated),61.5%,99.9%
CC(C)C[C@@H](CN1CCCC1CN1C(=S)NC[C@@H]1Cc1ccc(O)cc1)N1C[C@H](Cc2ccc(O)cc2)N(CCc2ccccc2)C1=S (some centres not stated),112%,101%
Cc1nc([N+](=O)[O-])c(Sc2nc3ccc([N+](=O)[O-])cc3[nH]2)n1Cc1ccccc1,101%,112%
Cc1cc(C)nc(Sc2ncnc(N)c2[N+](=O)[O-])n1,96.2%,88.9%
COc1ccc(-n2nnnc2S(=O)(=O)Cc2ccc(C(=O)O)cc2)cc1,74.7%,102%
COc1ccc(-c2cc(=O)oc3cc(OC(=O)C4CCCCC4)ccc23)cc1,110%,101%
CCn1c2ccccc2c2cc(/C=N/O)ccc21,114%,105%
Cc1cccc(C)c1NS(=O)(=O)c1ccc(-c2cnc(C3CC3)o2)cc1,112%,105%
CCOc1ccc(C(C(=O)NCC2CCCO2)N(Cc2cccs2)C(=O)c2snc(C(N)=O)c2N)cc1 (configuration not stated),99.5%,92.5%
C[C@H](CO)N1C[C@H](C)[C@@H](CN(C)C(=O)Nc2ccc3c(c2)OCO3)Oc2c(NC(=O)Nc3ccc(C(F)(F)F)cc3)cccc2C1=O,113%,105%
COc1ccc(-c2cn[nH]c2-c2ccc(OCc3ccccc3)cc2O)cc1,99.8%,114%
Cc1ccc(S(=O)(=O)n2cc(-c3ccccc3)c3ccccc32)cc1,114%,108%
C=C(C)[C@@H]1CC[C@]2(C(=O)O)CC[C@]3(C)[C@H](CC[C@@H]4[C@@]5(C)CC[C@H](O)C(C)(C)[C@@H]5CC[C@]43C)[C@@H]12,47.9%,57.6% [at 19.8 µM]
COc1ccc(NC(=O)Cn2ncn3nc(-c4ccc(OC)cc4)cc3c2=O)cc1,102%,107%
COc1cc(O)cc2cc3c(c(O)c12)C(=O)CC(C)(O)O3 (configuration not stated),99.9%,108%
O=C(c1ccccc1)C1OC1C(=O)c1ccccc1 (configuration not stated),101%,109%
C=CC[C@@H](CC(=O)N[C@H](CO)Cc1ccccc1)C(=O)NC[C@H](OC(=O)[C@@H](CC=C)Cc1ccc(F)cc1)c1ccccc1,101%,108%
COc1ccc(COC(=O)C2=C(C)NC(=O)NC2c2ccc(OC)cc2)cc1 (configuration not stated),76.8%,78%
Cc1cc2cc(CCNC(=O)C(=O)c3c[nH]c4ccccc34)c(=O)[nH]c2cc1C,94.2%,95.5%
CN1CCC(OC(=O)c2cc3cc(Cl)cc(Cl)c3oc2=O)CC1,108%,97.8%
Clc1ccc(CSc2nnc(-c3ccncc3)o2)cc1,102%,83.7%

SMILES,inhibition [1],inhibition [2]
COc1ccc(-n2ncc3c(N4CCN(Cc5ccccc5)CC4)ncnc32)cc1,113%,102%
O=C(NCc1cccnc1)/C(=C\c1ccc(-c2cccc(Cl)c2)o1)S(=O)(=O)c1ccccc1,101%,99.2%
O=C(Nc1ccncc1)c1c(Cl)cccc1Cl,112%,101%
COc1cccc(C(=O)N2C(C(C)C)COc3cc(Br)ccc3S2(=O)=O)c1 (configuration not stated),118%,101%
CCCn1c(-c2nonc2N)nc2ccccc21,99.6%,95.5%
CCOc1ccc(NCc2cc3c(C(C)(C)C)nn(-c4ccccc4)c3[nH]c2=O)cc1,101%,109%
CCC1(O)C(=O)OCc2c1cc1n(c2=O)Cc2cc3cc(O)ccc3nc2-1 (configuration not stated),106%,88.8%
CN(C)CCCN(C(=O)CCOc1ccccc1)c1nc2c(F)cccc2s1,99.3%,99.1%
CCCN(CC)c1ncnc2[nH]ncc12,106%,108%
C=CC(=O)Nc1cccc(Oc2ncnc3[nH]cc(-c4cnc5ccccc5c4)c23)c1,102%,109%
Fc1ccc(Nc2ccnc(Nc3ccc(F)cc3)n2)cc1,113%,101%
Cc1ccc(-c2c(C#N)c(N)n3c(nc4ccccc43)c2C#N)cc1,109% [at 39.5 µM],50.7%
Cc1nn(-c2ccccc2)c(N2CCCC2)c1/C=N/NC(=O)c1cc(-c2ccccc2)nc2ccccc12,104%,80%
CC(=O)c1c(C)n(-c2ccccc2)c2ccc(O)cc12,90.8%,91.5%
O=C1OC(Nc2nc(-c3ccc(F)cc3)cs2)c2ccccc21 (configuration not stated),102%,113%
O=C(Nc1ccc([N+](=O)[O-])cc1)Nc1ccc(Cl)cc1F,109%,101%
O=C1C=C(NC2=CC3OC(c4ccccc4)OCC3OC2=O)CCC1 (configuration not stated),103%,111%
COc1cc(O)c(CC=C(C)C)c(O)c1C(=O)CCc1ccc(O)cc1,112%,104%
O=C(CN1C(=O)CCC1=O)Nc1nc(-c2nc3ccccc3s2)cs1,84.7%,85.9%
O=c1cc(-c2ccccc2Cl)oc2c([N+](=O)[O-])c(O)cc(O)c12,101%,109%
CNC(=O)COC(=O)c1ccccc1C(=O)c1ccc(Cl)c([N+](=O)[O-])c1,103%,102%
Cc1ccc(NC(=O)Nc2cccc([N+](=O)[O-])c2)cc1F,102%,113%

SMILES,inhibition [1],inhibition [2]
COc1cc2c(c(OC)c1OC)-c1ccc(NCc3ccccc3)c(=O)cc1C(NC(C)=O)CC2 (configuration not stated),94.4%,112%
O=C(Nc1ccc2c(c1)OCCO2)c1cc(-c2ccccn2)nc2ccc(Br)cc12,6.4%,68.9%
Cc1ccc(CNc2ncnc3ccc(-c4ccoc4C)cc23)o1,103%,89.6%
CC(=O)Nc1ccc(S(=O)(=O)N2c3ccccc3C(C)=CC2(C)C)cc1,93.9%,56.4%
NC1(C(=O)O)CSSC1,112%,103%
CCC(=O)Nc1nc(C)c(-c2csc(Nc3cccc(O)c3)n2)s1,95.9%,104%
NC(=O)c1sc2nccc(Nc3ccccc3)c2c1N,117%,103%
Cc1ccc(CNc2ncnc(N)c2[N+](=O)[O-])cc1,87.7%,80.8%
CS(=O)(=O)Nc1cccc(-c2cc(NC=O)c3ncc(-c4ccc(F)cc4)n3c2)c1,84%,88.3%
O=C1N(c2ccccc2C(F)(F)F)O[C@]1(c1ccccc1)C1CCCCC1,90.7%,98.7%
COc1cc2c(c(OC)c1OC)-c1ccc(SC)c(=O)cc1C(NC(=O)C(F)(F)F)CC2 (configuration not stated),72.8%,79%
CCOC(=O)c1ccc(NC(=O)Nc2nncs2)cc1,83.2%,111%
O=[N+]([O-])c1cccc(/C=N/Nc2cc(N3CCOCC3)ncn2)c1,116%,102%
CC(NC(=O)OCc1ccccc1)C(=O)Oc1cc2oc(=O)cc(-c3ccccc3)c2cc1Cl (configuration not stated),103%,103%
COc1ccc2c(c1OC)C(=O)N1c3ccccc3C(=O)N(c3ccccc3)C21 (configuration not stated),112%,102%
Cc1ccc2c(c1)C(=O)C(=O)N2Cc1ccc(Br)cc1,106%,113%
Cc1ccnc(Nc2nc(-c3sc(C)nc3C)cs2)c1,107%,104%
Cc1ccc(-c2cc(C(=O)N(C)Cc3cnn(C)c3C)c3cc(Br)ccc3n2)cc1,109%,102%
CC(=O)Oc1c(Cl)cc(N(C(C)=O)S(=O)(=O)c2ccccc2)c2ccccc12,89.7%,108%
CC[C@H](CO)Nc1nc(Nc2cccc(Cl)c2)c2ncn(C(C)C)c2n1,106%,108%
COc1ccc2nc(Nc3nc(CSc4nc5ccccc5[nH]4)cc(=O)[nH]3)nc(C)c2c1,108%,102%
Cc1ccc(-c2onc3ccc(C(=O)/C=C/N(C)C)cc23)cc1,101%,113%
